Measured values: PubChem BioAssay AID686949 (The Scripps Research Institute Molecular Screening Center, 2013)
Screen size: about 3,200 compounds; about 2,200 (69%) were called active.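 Rule for the calls: active = activation, as change over the incubation, above the mean of all tested compounds plus 3 SD (cut at about 13% in these data); inactive = the rest.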 So high a share suggests a set chosen from earlier hits. These entries were drawn from the full list.

These compounds were tested against Kallikrein-7 (Homo sapiens) (UniProt P49862) (assay: proKLK7 zymogen activators, confirmation, biochemical, fluorescence intensity, triplicate (AID 686949)). Settings: purified proKLK7, EDANS-DABCYL substrate fluorescence; at 7 µM; stronger effect = higher value; scaled: vehicle 0, mature enzyme 100.
Sequence of Kallikrein-7 (Homo sapiens) (P49862 whole entry, looked up): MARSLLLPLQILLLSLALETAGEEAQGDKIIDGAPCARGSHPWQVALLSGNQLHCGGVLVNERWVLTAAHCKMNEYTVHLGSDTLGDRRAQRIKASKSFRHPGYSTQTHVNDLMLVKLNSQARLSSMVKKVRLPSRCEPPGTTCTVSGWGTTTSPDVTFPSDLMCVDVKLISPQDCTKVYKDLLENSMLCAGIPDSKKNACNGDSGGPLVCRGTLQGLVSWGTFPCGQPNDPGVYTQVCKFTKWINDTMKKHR

activation, active:
CC1(C)Oc2ccc3ccc(=O)oc3c2/C(=N/O)C1=O 89.9%
CC(=O)NN1C(=O)c2ccccc2NC1c1ccccc1 (stereo not given) 33.8%
COc1cc(C(=O)N2C(=O)c3cccc(N)c3C2=O)cc(OC)c1OC 127%
Cc1cccc(C)c1NC(=O)C(c1ccccc1)N1CC(=O)Nc2ccccc21 (stereo not given) 40.3%
CCn1c(=N)c(C(=O)NCCCOC)cc2c(=O)n3cccc(C)c3nc21 72.2%
CCCCN(CCCC)CC(O)Cn1c2ccccc2c(=O)c2ccccc21 (stereo not given) 13.8%
CCCCCC(=O)Nc1ccc(-c2cn3cccnc3n2)cc1 24.5%
CCCCc1cc(=O)oc2cc(C)cc(OCc3nn[nH]n3)c12 28.8%
CCc1ccc(-c2cc(C(=O)NCc3ccco3)c3ccccc3n2)s1 75.3%
Cc1ccsc1-c1cc(C(=O)O)c2c(ccc3ccccc32)n1 19.8%
Cc1cc(C)c(C#N)c(SCC(=O)NN2CC(=O)N(c3ccccc3F)CC2=O)n1 52.8%
O=C1NC(c2cccc(Cl)c2)Nc2ccccc21 (stereo not given) 20.5%
CCc1nc(Nc2ccc(NC(C)=O)cc2)c2oc3ccccc3c2n1 69.9%
COc1cc(/C=C/C(=O)Nc2ccc(OC)c(S(=O)(=O)N3CCOCC3)c2)ccc1OCC#N 96.2%
O=C(OC1CCOC1=O)c1ccc(-c2nc3ccccc3s2)s1 (stereo not given) 17.6%
COCC(C)OC(=O)c1c(N)n(CCCN2CCOCC2)c2nc3ccccc3nc12 (stereo not given) 20%
CC(C)(C)C(=O)Nc1ccc(-c2cn3cccnc3n2)cc1 73.9%
CC(=O)Nc1ccc(-c2cn3cccnc3n2)cc1 74%
Cc1cccn2c(=O)c3cc(C(=O)NCCN4CCOCC4)c(=N)n(Cc4cccnc4)c3nc12 17.1%
CCN1CCc2c(C#N)c(NCc3ccccc3)nc(NCCO)c2C1 31.4%
C[C@@H]1C(c2ccc(F)cc2)=NN(c2ccc(Br)cc2)[C@H]1C(=O)N1CCOC1=O 27.9%
C/C(=C\c1ccccc1)C1NC(=O)c2c(sc3c2CCCC3)N1 (stereo not given) 22.4%
Cc1cc(=O)oc2c3c(cc(OCC(=O)NCCC(=O)N[C@@H](C)C(=O)O)c12)OC(C)(C)CC3 58.2%
CN(C(=O)COc1ccccc1)c1nnc(-c2ccncc2)s1 111%
CC1CC(C)CN(S(=O)(=O)c2cccc(C(=O)N3C(=O)c4cccc(N)c4C3=O)c2)C1 (stereo not given) 240%
CN1CCCc2cc(C#N)c(=O)[nH]c21 33.1%
c1ccc(-c2cn3cccnc3n2)cc1 68.7%
CC(=O)Nc1ccc(S(=O)(=O)NCC(=O)OCc2cc(=O)oc3ccc4ccccc4c23)cc1 218%
COc1cc2c(cc1OC)CC1(CCCCC1)N=C2 43.5%
COc1ccc(-c2cn3cccnc3n2)cc1 68.6%
CC(C)(C)OC(=O)c1c(N)n(CCCN2CCCC2=O)c2nc3ccccc3nc12 69.5%
Cc1coc2c1c(C)cc1oc(=O)c(CC(=O)NCC(=O)N[C@H](C(=O)O)C(C)C)c(C)c12 38.2%
CN(C)CCCn1c(N)c(C#N)c2nc(C#N)c(C#N)nc21 38%
CC(=O)Nc1nc(C)c(-c2csc(Nc3ccc(S(N)(=O)=O)cc3)n2)s1 17.4%

activation, inactive:
Cc1cccn2c(=O)c3cc(C#N)c(=NC(=O)c4cccnc4)n(CC4CCCO4)c3nc12 (stereo not given) -75.3%
COc1ccc(CNC(=O)COC(=O)C2=Cc3ccccc3OC2)cc1 9.73%
CCOc1c2ccc(C(=O)NCc3ccc4c(c3)OCO4)cc2nn1C 7.8%
CCOc1ccccc1C1C(C(=O)OC)=CN(C)C=C1C(=O)OC -23.5%
CCN(CC(=O)Nc1c(F)cccc1F)C(=O)c1ccc(-c2ccc(C(C)=O)cc2)o1 -16.9%
CC(C)(C)Nc1c(-c2cccs2)nc2ccccn12 -59.6%
COCCN(CCOC)c1nc(N)c2c(N)nc3c(c2c1C#N)CC(=O)N3Cc1ccc(Cl)cc1 -29.9%
Cc1ccc2nc3c(cc(C(=O)NCCc4ccccc4)c(=N)n3CC3CCCO3)c(=O)n2c1 (stereo not given) -15.4%
CCS(=O)(=O)Nc1cc(C(=O)OC)ccc1C(=O)OC 10%
CCN(CC)CCCNC(=O)c1cc2c(=O)[nH]c3ccc(C)cc3c2s1 1.54%
CCOC(=O)c1[nH]c2ccc(OC)cc2c1NC(=O)CCN1CCN(Cc2ccccc2)CC1 1.17%
